The results in this text go back to PubChem BioAssay (NCI).

Assay in all cases: NCI-60 one-dose screen, 48 h (100 = growth as untreated, 0 = no growth, -100 = all killed)
Conditions in all cases: 10 µM unless noted

For assay [1], the system named is T-47D breast.
The test system of assay [2] is BT-549 breast.
In assay [3] the test system is MDA-MB-435 melanoma.
Assay [4] has as its system SW-620 colon.
Assay [5] relates to MCF7 breast.
Assay [6] has as its system HCT-116 colon.
In assay [7] the test system is HCC-2998 colon.
For assay [8], the system named is KM12 colon.

This is part of a sample that, as a whole, favours compounds with a hit. Of some 83,000 tested, about 20% had one in any assay.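 Step 1: grow cells in 96-well plates. Step 2: add test compound at a single concentration. Step 3: incubate 48 h. Step 4: record percent growth.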 Unmarked numbers belong to inactive results. Active and inactive are the calls of the source. Rule for the calls: active = growth percent below 10; inactive = the rest.

For `CN1CCN(CC(=O)Nc2ccc3ncnc(Nc4ccc(Oc5cccc(C(F)(F)F)c5)c(Cl)c4)c3c2)CC1`, the growth is 44.4% in assay [1]; 73.1% in assay [2]; -86% (active) in assay [3]; -68% (active) in assay [4]; -51.3% (active) in assay [5]; 6.69% (active) in assay [6]. For the same compound, the growth in assay [7] is -5.89% (active); in assay [8], 23.5%.
`CCOc1cccc(/C=N/NC(=O)c2cccc(Nc3ccnc(C(F)(F)F)c3)c2)c1O`: the growth in assay [1] is 27.6%; in assay [2], 48.5%; in assay [3] it was 34.4%; in assay [4], 36.6%; in assay [5], 17.4%; in assay [6], 13%. For the same compound, the growth is 43.5% in assay [7] and 38.9% in assay [8].
`C=C(C)[C@@H]1CC[C@]2(C(N)=O)CC[C@]3(C)[C@H](CC[C@@H]4[C@@]5(C)CC[C@H](OCCC#N)C(C)(C)[C@@H]5CC[C@]43C)[C@@H]12`: the growth in assay [1] was 72.3%; in assay [2] it was 97.8%; in assay [3] it was 89.1%; in assay [4], 87%; in assay [5] it was 86.7%; in assay [6], 91%. The growth was 110% in assay [7] and 89.2% in assay [8].
For the compound `CCn1c(-c2cc3c([nH]c4ccccc43)c(-c3cccc(O)c3)n2)n[nH]c1=S`, the growth is 11.7% in assay [1]; 26.7% in assay [2]; -24.2% (active) in assay [3]; 62.8% in assay [4]; 32.6% in assay [5]; 48.2% in assay [6]. Besides, the growth is 68.3% in assay [7] and 28.4% in assay [8].
Take `CCCn1nc(C(=O)N(C)Cc2ccccc2)c2c1CCC(N1CCc3ccccc31)C2` (stereo not drawn): the growth in assay [1] is 108%; in assay [2], 94.8%; in assay [3] it was 106%; in assay [4], 104%; in assay [5], 85.3%; in assay [6] it was 77.8%. The growth in assay [7] is 116%; in assay [8], 106%.
As to `c1ccc(CCNc2c3ccccc3nc3ccccc23)cc1`, the growth was 48.9% in assay [1]; 73.6% in assay [2]; 55.3% in assay [3]; 28.3% in assay [4]; 12.2% in assay [5]; 16.5% in assay [6]. Besides, the growth was 41.4% in assay [7] and 57.4% in assay [8].
As for `S=c1nc2oc(-c3ccccc3)c(-c3ccccc3)c2c(/N=C\c2ccco2)[nH]1`, the growth in assay [1] was 65.9%; in assay [2] it was 103%; in assay [3] it was 108%; in assay [4], 101%; in assay [5], 93.1%; in assay [6] it was 84.4%. In addition, the growth was 109% in assay [7] and 94.1% in assay [8].
Turning to `COc1ccc(CCN(CC(=O)N(CC(N)=O)C2CCC[C@@H]2OCc2ccccc2)C(=O)CN(C(=O)CN(CCc2ccc(Cl)cc2)C(=O)CN(C(=O)CN(C)Cc2ccccc2F)[C@H](C)C2CCCCC2)[C@H](C)C2CCCCC2)cc1OC` (stereo partly drawn), the growth in assay [1] is 27%; in assay [2], 47.3%; in assay [3], 26%; in assay [4], 53.2%; in assay [5] it was 14.1%; in assay [6], 22.4%. Also, the growth in assay [7] was 0.406% (active); in assay [8], 20.2%.
Regarding `CCN1C(=O)N(CC)C2C1NC(=S)N2/N=C/c1ccc(C(F)(F)F)cc1` (stereo not drawn), the growth was 74.7% in assay [1]; 71% in assay [2]; 4.45% (active) in assay [3]; 55.3% in assay [4]; 33.2% in assay [5]; 54.9% in assay [6]. Besides, the growth in assay [7] was 74%; in assay [8], 56%.
Take `CCN1C(=O)N(CC)C2C1NN=c1s/c(=C3\C(=O)N(CCC(C)C)c4ccccc43)c(=O)n12` (stereo not drawn): the growth is 80.2% in assay [1]; 11.6% in assay [2]; -31.3% (active) in assay [3]; 31.7% in assay [4]; 14.9% in assay [5]; 10.6% in assay [6]. For the same compound, the figures for the growth in assay [7] and in assay [8] were 11.6% and 17.6%, respectively.
`O=C(Nc1cnc(Nc2ccc(N3CCOCC3)nc2)nc1Oc1ccc(C(F)(F)F)cc1)c1ccncc1`: the growth was 72.9% in assay [1]; 75.8% in assay [2]; 91.3% in assay [3]; 97.5% in assay [4]; 77.3% in assay [5]; 61.9% in assay [6]. Moreover, the growth was 110% in assay [7] and 91% in assay [8].
For the compound `Oc1c(CN2CCC(N3CCCCC3)CC2)cc(Cc2cc(CN3CCC(N4CCCCC4)CC3)c(O)c3ncccc23)c2cccnc12`, the growth was 7.31% (active) in assay [1]; 27% in assay [2]; -13.1% (active) in assay [3]; 29.1% in assay [4]; 6.62% (active) in assay [5]; 13% in assay [6]. Moreover, the growth in assay [7] was 32.9%; in assay [8], 21.7%.
`CCS/C(Nc1ccccc1)=C(\C#N)C(=O)Nc1ccc(OC)cc1`: the growth in assay [1] was 25.4%; in assay [2] it was 40.5%; in assay [3] it was -47.9% (active); in assay [4] it was 18%; in assay [5], 19%; in assay [6] it was 14.3%. Also, the figures for the growth in assay [7] and in assay [8] were 55.2% and 31%, respectively.
Regarding `CC1(C)N=C(N)N=C(N)N1c1cccc(CCc2ccccc2)c1`, the growth is 37.7% in assay [1]; 42.4% in assay [2]; 47.5% in assay [3]; 27.4% in assay [4]; 23.8% in assay [5]; 19.8% in assay [6]. Moreover, the growth in assay [7] is 2.34% (active); in assay [8], 21.9%.
`O=C(O)/C=C/C(=O)Nc1cccc(Cn2nnc3cc(Cl)c(Cl)cc32)c1`: the growth is 93.2% in assay [1]; 80.1% in assay [2]; 106% in assay [3]; 96.3% in assay [4]; 89% in assay [5]; 96.9% in assay [6]. Besides, the results for the growth in assay [7] and in assay [8] were 112% and 109%, respectively.
As to `CC1=C(CCC(C)NCc2ccc(OCCCN3CCCCC3)cc2)C(C)(C)CCC1` (stereo not drawn), the growth in assay [1] is -64.8% (active); in assay [2] it was -63.9% (active); in assay [3] it was -93.8% (active); in assay [4] it was -80.3% (active); in assay [5], -58.4% (active); in assay [6], -85.3% (active). Besides, the growth is -84.3% (active) in assay [7] and -80% (active) in assay [8].
